Most compounds without a hit are left out; they make up all but 3.3% or so of the library.
Tb PYK inh: blocks Trypanosoma brucei pyruvate kinase. actives 0.12% (n = 410,000). Potency, µM (highest dose often 76.8 µM), inactives show top-dose activity, negative = inhibition, most hits filed as inhibitors. Q57TT1. TbPYK enzyme, Kinase-Glo Plus ATP luminescence, 45 min; further: on the % scale 0 is the no-effect control and ±100 the full control effect; nearly all actives have a fitted effect of over 50% in size
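T. brucei PYK with substrate was exposed to pin-transferred compounds across a concentration series, then started with 130 uM ADP (final). After 45 min at room temperature, Kinase-Glo Plus luminescence was read, normalized and curve-fitted.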
AmpC no deterg: blocks E. coli AmpC beta-lactamase in detergent-free assay; P00811; AmpC nitrocefin hydrolysis, absorbance 480 nm, 0.0001% Triton; Potency, µM (doses to about 57.1 µM), for inactives: at the highest dose activity change, negative = inhibition, actives largely listed as inhibitors; actives 0.52% (n = 330,000); AID 485341;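 further: plate controls were no compound for no effect and no enzyme for full effect; nearly all actives have a fitted effect of over 20% in size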
Target sequence (P00811 whole entry, looked up): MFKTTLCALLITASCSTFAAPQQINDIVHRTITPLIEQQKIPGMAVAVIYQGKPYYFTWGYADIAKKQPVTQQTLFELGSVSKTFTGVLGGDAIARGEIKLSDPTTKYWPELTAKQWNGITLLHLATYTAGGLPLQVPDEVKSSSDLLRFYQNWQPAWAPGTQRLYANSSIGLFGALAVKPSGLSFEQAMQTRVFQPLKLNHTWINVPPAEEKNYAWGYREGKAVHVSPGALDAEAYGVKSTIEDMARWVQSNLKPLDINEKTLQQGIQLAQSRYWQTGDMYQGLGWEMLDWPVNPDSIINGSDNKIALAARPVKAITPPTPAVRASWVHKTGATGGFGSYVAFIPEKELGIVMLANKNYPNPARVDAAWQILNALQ
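20 mM phosphate pH 7.0 + 0.01% (detergent screen) or 0.0001% Triton X-100; 5.3 nM AmpC reagent; cpd preinc 15 min RT; nitrocefin (800 uM stock) to start; A480 q20 s × 4 min; Activity was normalised to no-enzyme and no-compound control wells.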
AmpC detergent: blocks E. coli AmpC beta-lactamase in detergent assay | actives 0.041% (n = 370,000) | P00811 | Potency, µM (highest dose often 114 µM), for the others: at the top dose activity change, negative = inhibition, hits mostly inhibitors | AmpC hydrolysis of nitrocefin, absorbance 480 nm, 0.01% Triton;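 further: 0% = no-compound wells and -100% = no-enzyme wells; nearly all actives have a fitted effect of over 25% in size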
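AmpC (5.3 nM in the dispensed reagent) in 20 mM phosphate pH 7.0 with 0.01% (detergent screen) or 0.0001% Triton X-100 was preincubated with compounds for 15 min at room temperature. Nitrocefin was then added from an 800 uM solution, and hydrolysis was followed at 480 nm.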
RE007 growth inh: less growth of the S. pombe RE007 Vpr strain. S. pombe RE007 Vpr strain, BacTiter-Glo ATP luminescence, 24 h. Potency, µM (doses to about 92.2 µM), without a hit: at the top dose activity change, negative = less growth, usual class: inhibitors. actives 0.21% (n = 360,000). AID 651644; active means well fitted falling curve with a large enough effect; inconclusive means small, poorly fitted or top-dose-only effect; inactive means no such curve, though single readings can be large or run the other way; further: on the % scale 0 is the no-effect control and ±100 the full control effect; nearly all actives have a fitted effect of over 50% in size
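Fission yeast RE007 carrying one integrated HIV-1 vpr copy, seeded at OD 0.01 in PMG+AL medium with 23 nL pinned compound. Grown 24 h at 30 degrees; viability read by BacTiter-Glo luminescence after 5 min.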
Sm TGR inh: blocks Schistosoma mansoni thioredoxin glutathione reductase | Q962Y6 | purified TGR, DTNB reduction, TNB absorbance 405 nm | Potency, µM (titrated, usually from 114 µM), inactives show top-dose activity change, negative = inhibition, usual class: inhibitors | actives 3% (n = 360,000); further: on the % scale 0 is the no-effect control and ±100 the full control effect; nearly all actives have a fitted effect of over 60% in size
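TGR 20 nM + NADPH 100 uM (dispensed conc.), cpd preinc 15 min RT; start with NADPH (500 uM addition) then DTNB (15 mM addition). Kinetic TNB absorbance, 405 nm filter. Four-parameter Hill fit across titration.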
SARS PLpro yeast: inhibitors of SARS-CoV papain-like protease in yeast; S. cerevisiae expressing SARS-CoV PLpro, growth rescue; Potency, µM (top dose mostly 32.9 µM), without a hit: at the highest dose activity, positive = growth rescue, actives largely listed as activators; actives 0.19% (n = 330,000); AID 485353; calls by dose curve; further: 0% is about no effect; nearly all actives have a fitted effect of over 55% in size
Starred values were filed as active, the others as inactive; ? = inconclusive; . = no result given; [ ] = another dose, or the depositor's remark. Unless noted, the call rests on the fitted dose curve; in most records, active means well fitted curve in the direction sought with a large enough effect; inconclusive means small, poorly fitted or top-dose-only effect, or another doubt; inactive means no such curve, though single readings can be large; an effect the other way counts as inactive or inconclusive. Potency means the concentration at half of the fitted maximal effect.

SMILES	Tb PYK inh	AmpC no deterg	AmpC detergent	RE007 growth inh	Sm TGR inh	SARS PLpro yeast
CCCCNC(=S)Nc1cc(S(=O)(=O)N2CCCCC2)ccc1C	-6%	-36%	4%	-2%	2µM*	-1%
Cc1ccc(-c2ccc(CCC(=O)O)n2NC(=O)c2cccs2)cc1	-9%	-29%	10%	1%	-24%	6%
O=C(NC(=S)Nc1cccnc1)c1cccs1	3%	-9%	-1%	-18%	10µM*	-2%
CCN(CC)CCn1c(NC(=O)c2ccc(Cl)cc2)nc2ccccc21	0%	-19%	-1%	-9%	3%	-10%
O=C(CSc1ccc(-c2ccco2)nn1)NCc1ccc(F)cc1	4%	-21%	-4%	-15%	35µM*	15%
Cc1cc(Cl)c(S(=O)(=O)Nc2ccon2)cc1OCC(=O)NC1CCCCC1	-11%	0.22µM*	-1%	13%	-6%	0%
CN(Cc1cc(Br)cc(Br)c1N)C1CCCCC1	-5%	.	.	.	.	.
CC1(C)CC(=O)C2=C(C1)N(c1cccnc1)C(N)=C(C#N)C2c1cccs1 (stereo not drawn)	4%	-17%	-7%	15%	50µM*	25%
Cc1ccc(C2CC(=O)N3CN(c4ccc(Br)cc4)CSC3=C2C#N)o1 (stereo not drawn)	?	-40%	3%	-12%	28µM*	0%
COc1ccc(C(=O)Nc2cccc(-c3cn4ccsc4n3)c2)c(OC)c1	-3%	.	-6%	.	2%	.
CCOC(=O)c1ccc(NC(=O)CCc2c(C)n(CC)c3cc(-c4ccccc4OC)nn3c2=O)cc1	-3%	.	4%	.	6%	.
Cc1ccc(-n2ncc3c(N4CCN(Cc5ccccc5)CC4)ncnc32)cc1Cl	4%	.	-1%	.	-26%	.
Oc1c(Cl)cc(CN2CCOCC2)c2cccnc12	-4%	-9%	-4%	?	1.3µM*	-10%
Cc1ccc(-c2nnc3ccc(SCC(=O)NCc4ccco4)nn23)cc1	-8%	-13%	-20%	-2%	50µM*	3%
Cc1ccc(-c2ccc(CCC(=O)O)n2-c2ccc(C(=O)O)cc2)cc1	-12%	-20%	1%	.	14µM*	3%
O=C(O)c1ccccc1SC1CC(=O)N(C2CCCCC2)C1=O (stereo not drawn)	-5%	2%	?	8%	4µM*	-9%
Cc1ccc(CNC(=O)Cn2c(=O)n(-c3cccc(Cl)c3)c(=O)c3sc4ccccc4c32)cc1	2%	.	5%	.	-2%	.
Cc1ccc(CNS(=O)(=O)c2ccc(F)c(F)c2)n1C	-7%	-16%	-2%	-5%	20µM*	-1%
CN1CCN(C(c2ccc(Cl)cc2)c2cc(Cl)c3cccnc3c2O)CC1 (stereo not drawn)	21%	-2%	-6%	8%	0.35µM*	-23%
CCCCOC(=O)C1[C@H]2C(=O)N(c3ccccc3CC)C[C@]23C=C[C@H]1O3 (stereo partly drawn)	2%	23%	-17%	12%	-31%	-2%
CCOC(=O)C1C(=O)C=C(c2ccc(Br)cc2)CC1c1ccco1 (stereo not drawn)	0%	-22%	0%	-5%	-29%	-19%
O=C(Cn1cc2c(n1)CCCC2)NCc1ccccn1	1%	3.5µM*	-16%	-1%	-7%	11%
CN1CCN(C(c2ccccc2)c2ccc(Cl)cc2)CC1 (stereo not drawn)	-5%	41%	-14%	-13%[18.4 µM]	-2%	.
CCC(=NCc1ccco1)c1c(O)n(-c2ccc(Cl)cc2)c(=O)[nH]c1=O	-1%	-26%	4%	6%	40µM*	0%
COc1ccc2c(=O)c3c(=O)n(Cc4ccco4)c(-c4ccc(C)cc4)nc3oc2c1	-14%	0%	-3%	1%	32µM*	-7%
SMILES	Tb PYK inh	AmpC no deterg	AmpC detergent	RE007 growth inh	Sm TGR inh	SARS PLpro yeast
CN(C)CCSc1nc(O)c(-c2ccccc2)c(=O)n1-c1ccccc1	-2%	-10%	2%	-4%	7%	5%
Cc1ccc(-c2ccc(CCC(=O)O)n2-c2cccc(C)c2C)cc1	-3%	.	-11%	.	22µM*	.
Cc1ccc(NCc2cc3cc4c(cc3n(CC(=O)Nc3ccc(F)cc3F)c2=O)OCCO4)cc1	-7%	.	3%	.	?	.
CCc1ccc(S(=O)(=O)Nc2cccc(-c3ccc(N4CCCCC4)nn3)c2)s1	-5%	.	-4%	.	7%	.
CCc1ccccc1NC(=O)CSC1=Nc2ccccc2C2=NC(Cc3ccccc3)C(=O)N12 (stereo not drawn)	-4%	.	3%	.	-1%	.
CC12CC3CC(C)(C1)CC(C(=O)NC1=NCCS1)(C3)C2	-8%	-2%	0%	5.6µM*	3%	-12%
N#CC12COC3(CCCCC3C1(C#N)C#N)OC2=N (stereo not drawn)	-3%	-8%	0%	-4%	18µM*	0%
C=C(C)CNC(=S)Nc1cccc(N)n1	-18%	-48%	-1%	?	2.8µM*	1%
O=C(NC(=S)Nc1ccccc1N1CCCC1)c1ccc([N+](=O)[O-])cc1	-8%	-21%	9%	1%	-2%	?
Cc1cccc(C)c1NC(=O)Cn1c(=O)n(CCC(=O)NCc2ccccc2Cl)c(=O)c2sccc21	4%	.	15%	.	9%	.
Cc1oc2c(c(C)cc3oc(=O)c(CC(=O)NCc4ccc(F)cc4)c(C)c32)c1C	2%	.	20%	.	-1%	.
CCCCN(C(=O)c1cc(-c2ccco2)nc2ccccc12)c1c(N)n(CCC)c(=O)[nH]c1=O	-17%	9%	1%	0%	?	2%
COc1ccc(Nc2nc3ccccc3nc2NS(=O)(=O)c2ccc(Cl)cc2)cc1OC	-7%	.	-2%	.	-23%	.
COC(=O)c1cccc(NC(N)=S)c1	-6%	-10%	3%	42%	.	-1%
CC(C)Nc1nnc(SCC(=O)Nc2ccc3c(c2)C(=O)c2ccccc2C3=O)s1	1%	10µM*	2%	12%	-4%	-15%

Screens from PubChem.
